Screen size: about 340,000 compounds; about 530 (0.16%) were called active. Roughly 2% stayed inconclusive and do not appear here. The sample as a whole holds a higher share of actives than the screen did. Unmarked numbers belong to inactive results. No stated cut-off is given here; in the data, active means activity change below about -80%; inconclusive means between about -30% and that limit; inactive means weaker than that.
Assay: Small Molecules that selectively kill Giardia lamblia: qHTS;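 further: parasites exposed to compound for two days anaerobically before the ATP read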
Settings: Giardia lamblia trophozoite viability; at 7.66 µM; active compounds read low
In short: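 Luminescence from cellular ATP indicates surviving trophozoites (100 cells/well) following 48 hrs anaerobic compound treatment at 37 deg C; signal develops 15-30 min at room temperature.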
On the % scale 0 is the no-effect control and ±100 the full control effect.

Structure (SMILES) | activity change
Cc1ccc(-c2nc3ccccn3c2Nc2ccc(F)cc2)o1 | 13.3%
C=C1CCN(C(CC(C)C)C(=O)NCc2cc(OC)c(OC)c(OC)c2)S(=O)(=O)c2ccccc21 (stereo not drawn) | -2.48%
Cc1ccc(-c2nn(-c3ccccc3)cc2C(=O)NC2CCC(O)CC2)cc1 (stereo not drawn) | 4.06%
CCOCN(C(=O)Cn1c(C(C)O)nc2ccccc21)c1c(C)cccc1CC (stereo not drawn) | 8%
CC(Nc1nc(N2CCN(CCO)CC2)nc2ccccc12)c1ccccc1 (stereo not drawn) | -93.8% (active)
O=C(N/N=C/c1ccc([N+](=O)[O-])o1)c1cn(-c2ccccc2)nc1-c1ccc(F)cc1 | -93% (active)
CCOc1ccc(N(C)Cc2cc(=O)oc3ccc(OC)cc23)cc1 | 0.548%
C=CCn1c(CCNC(=O)c2ccccc2F)nnc1SCC(=O)Nc1ccc(OC)cc1 | 1.96%
COc1ccc(OCCn2ccnc2C)cc1 | 8.15%
Cc1ccccc1NCC(=O)N/N=C\c1ccc([N+](=O)[O-])s1 | -89.1% (active)
CC(C)Cn1c(N)c(C(=O)COC(=O)C2CCCN2C(=O)c2cccs2)c(=O)n(C)c1=O (stereo not drawn) | 20.2%
CC1(C)OC(=O)N2CCc3ccccc3C21C (stereo not drawn) | -12.9%
O=C(NCCCN1CCOCC1)c1cn(-c2ccccc2)nc1-c1ccc(F)cc1 | -14.8%
CC1(C(=O)NCCc2c[nH]c3ccccc23)C=CC2(CCCCC2)N1C(=O)c1ccccc1 (stereo not drawn) | 17.9%
Cc1ccc(SCC(CC(C)C)N2CCN(CCc3ccccc3)CCC2=O)cc1 (stereo not drawn) | -1.92%
COc1ccc(-c2nc3c(c(SCC(=O)Nc4ccc(C(=O)O)cc4)n2)Cc2ccccc2O3)cc1 | 9.92%
Cc1ccc(-c2nnc3ccc(SCC(N)=O)nn23)cc1 | 5.27%
C[C@H](NC(=O)C1CCN(S(=O)(=O)c2ccccc2)CC1)C(=O)NCc1ccccc1 | 10.6%
O=C(Nc1cc(S(=O)(=O)N2CCCCC2)ccc1Cl)C1COc2ccccc2O1 (stereo not drawn) | 9.58%
O=[N+]([O-])c1cccc(/C=N/Nc2ncc(Br)cn2)c1 | 23.3%

Structure (SMILES) | activity change
COc1ccc2nc(N3C(=O)C(O)=C(C(=O)c4ccco4)C3c3ccco3)sc2c1 (stereo not drawn) | 1.49%
CCc1nn(CC(=O)N2CCN(CC)CC2)c(=O)c2cccn12 | -17.4%
CC1(C)CCc2cc(S(=O)(=O)N3CCN(c4nc(-c5cccs5)nc5ccccc45)CC3)ccc2O1 | -0.147%
CCC1(C)Cc2c(sc3[nH]c(=S)n(Cc4ccccc4)c(=O)c23)CO1 (stereo not drawn) | -14.6%
Oc1ccc(Br)cc1C1C=C(c2ccc3c(c2)OCO3)NC(c2ccc(Cl)cc2)N1 (stereo not drawn) | -6.54%
CC1CC(C)CN(c2oc(-c3ccc(OCc4ccc(Cl)cc4)cc3)nc2C#N)C1 (stereo not drawn) | 25.3%
O=C(ON=C1CCN(S(=O)(=O)c2ccccc2)CC1)c1ccc(Cl)cc1 | -18%
COc1ccccc1Nc1cc(C(=O)NCCCN(C)C2CCCCC2)c2ccccc2n1 | -11.5%
Cc1ccc(CNC(=O)C2(C(F)(F)F)C/C(=C\CCO)CCCO2)o1 (stereo not drawn) | -14.6%
COc1ccc(S(=O)(=O)N2CCC(C(=O)OCC(=O)c3ccccc3)CC2)cc1[N+](=O)[O-] | -0.271%
N#Cc1c(N)nc2c(c1N)CC(C(F)(F)F)O2 (stereo not drawn) | -7.55%
CC1C/C(=N/NC(=O)c2cccs2)CC(C)(C)C1 (stereo not drawn) | 4.93%
CC(C)=CCN1CCN(CCCc2ccccc2)CC1CCO (stereo not drawn) | 23.8%
O=C(Nc1cccc(Cl)c1)c1cc(S(=O)(=O)N2CCCCC2)c[nH]1 | -28.5%
COC(=O)C1=C(C)N(C)C(=S)NC1c1ccccc1 (stereo not drawn) | -6.21%
CC(C)(C)c1cc(C(=O)N/N=C/c2ccc([N+](=O)[O-])s2)n[nH]1 | -93% (active)
COc1ccc2c(C)cc(SCC(=O)NCC3CCCO3)nc2c1 (stereo not drawn) | -1.83%
Cc1cccc(NS(=O)(=O)c2ccc(-c3cnc(C4CC4)o3)cc2)c1 | 23.1%
COC(=O)C1=C(C)N(C)C(=O)NC1c1ccc([N+](=O)[O-])o1 (stereo not drawn) | -87.4% (active)
C=C1CCN(Cc2ccc(OC)cc2)S(=O)(=O)c2ccccc21 | 23.9%

Structure (SMILES) | activity change
COc1cc(SC)ccc1C(=O)N(Cc1ccccc1)c1ccccc1 | -27.1%
COc1ccc(-c2ccc(OC)c(C3C4C=CCC(C)C4C(=O)N3Cc3ccccc3)c2)cc1C (stereo not drawn) | 12.9%
CCC(=O)c1ccc(OCC(=O)N(CC)CC2COc3ccccc3O2)cc1 (stereo not drawn) | 5.76%
c1ccc(-c2ccc(OCCN3CCOCC3)cc2)cc1 | 19.5%
CCc1ccc(OCCCn2c(CCCNC(=O)C3CCCCC3)nc3ccccc32)cc1 | -7.56%
Cc1ccc(NC(=O)C(C)OC(=O)Cc2c[nH]c3ccccc23)cc1S(=O)(=O)N1CCOCC1 (stereo not drawn) | -9.72%
COc1ccc(C2NC(=O)N(C)C(C)=C2[N+](=O)[O-])cc1 (stereo not drawn) | 22.3%
O=C(CN1C(=O)NC2(CCCCCC2)C1=O)NCc1cccs1 | -9.8%
O=C(NNC(=O)c1ccccc1[N+](=O)[O-])Nc1ccccc1C(F)(F)F | -21.9%
Cc1ccc2ccc3c(c2n1)NS(=O)(=O)c1ccccc1-3 | -5.37%
CC(C)C(NC(=O)C1CCC(C(C)(C)C)CC1)C(=O)NCCCN1CCCCC1 (stereo not drawn) | -2.26%
CCCN1CCC(=O)N(C(CSc2ccc(OC)cc2)Cc2ccccc2)CC1 (stereo not drawn) | -25.3%
CCOc1ccc(NC(=O)CSc2nnc3c(n2)[nH]c2ccc(S(=O)(=O)N4CCOCC4)cc23)cc1 | -27.7%
N/C(=N/O)c1cccn1Cc1ccccc1[N+](=O)[O-] | -2.12%
COC(=O)C(CC(C)C)NS(=O)(=O)c1cc(Br)ccc1Br (stereo not drawn) | -10.7%
CC1(C)c2[nH]c3ccccc3c2C[C@H]2C(=O)N(N)CC(=O)N21 | -11.4%
Cc1ccc(N2C(=O)C3C(c4ccccc4)(C2=O)C3(c2ccccc2)c2ccccc2)cc1 (stereo not drawn) | 6.33%
Oc1ccc(Cl)cc1C1C=C(c2ccc3c(c2)OCO3)NC(c2c(F)cccc2Cl)N1 (stereo not drawn) | -23.4%
